EPAC1 antagonist – EPAC1 (human) antagonism; Potency, µM (doses to about 115 µM), without a hit: top-dose activity change, negative = inhibition, usual class: inhibitors; EPAC1 GEF assay, Rap1b-BODIPY-GDP exchange fluorescence; AID 720709; O95398; 0.14% of 360,000 active;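 further: plate controls were vehicle for no effect and positive control for full effect; nearly all actives have a fitted effect of over 50% in size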
Target sequence (O95398 whole entry, looked up): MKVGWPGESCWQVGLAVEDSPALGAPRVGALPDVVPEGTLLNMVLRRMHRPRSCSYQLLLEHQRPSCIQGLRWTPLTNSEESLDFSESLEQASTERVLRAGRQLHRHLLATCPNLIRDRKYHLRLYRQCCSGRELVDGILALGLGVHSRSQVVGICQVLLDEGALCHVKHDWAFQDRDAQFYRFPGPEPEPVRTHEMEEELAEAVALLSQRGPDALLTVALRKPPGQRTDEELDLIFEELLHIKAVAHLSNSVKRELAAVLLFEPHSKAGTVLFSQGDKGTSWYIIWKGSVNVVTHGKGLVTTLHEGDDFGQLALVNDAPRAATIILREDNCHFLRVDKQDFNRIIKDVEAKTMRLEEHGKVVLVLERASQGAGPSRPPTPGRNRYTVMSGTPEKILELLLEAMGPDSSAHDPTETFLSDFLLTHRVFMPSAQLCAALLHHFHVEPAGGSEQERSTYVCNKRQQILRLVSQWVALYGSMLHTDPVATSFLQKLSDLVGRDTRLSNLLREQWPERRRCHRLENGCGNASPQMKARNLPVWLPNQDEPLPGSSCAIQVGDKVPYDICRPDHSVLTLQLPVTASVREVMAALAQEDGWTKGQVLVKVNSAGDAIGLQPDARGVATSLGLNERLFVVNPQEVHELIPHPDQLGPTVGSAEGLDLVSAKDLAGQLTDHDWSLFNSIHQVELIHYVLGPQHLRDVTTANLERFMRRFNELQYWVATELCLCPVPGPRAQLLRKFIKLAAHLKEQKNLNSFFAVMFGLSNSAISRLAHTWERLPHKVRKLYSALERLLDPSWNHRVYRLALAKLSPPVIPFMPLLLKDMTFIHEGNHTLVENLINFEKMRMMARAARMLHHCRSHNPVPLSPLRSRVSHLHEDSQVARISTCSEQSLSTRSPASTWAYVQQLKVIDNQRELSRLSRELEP
EPAC2 ag – EPAC2 (human) agonism; Q8WZA2; EPAC2 activation, biochemical qHTS; response scale: 100% = 6.5 mM cAMP response; Potency, µM (doses to about 154 µM), for inactives: at the top dose activation, actives largely listed as activators; 0.079% of 360,000 active; AID 720711; further: nearly all actives have a fitted effect of over 50% in size
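Fluorescence exchange assay: 100 nM EPAC2 with 250 nM RAP1B-BODIPY-GDP and 50 uM GDP; compounds tested as a concentration-titration series (qHTS). Loss of Rap1-bound BODIPY-GDP fluorescence read at 480/540 nm; data normalized to 6.5 mM cAMP.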
EPAC1 ag – activates human EPAC1 exchange factor | O95398 | EPAC1 agonist qHTS, biochemical assay; response scale: 100% = response to 6.5 mM cAMP | Potency, µM (highest dose often 154 µM), for the others: at the top dose activation, hits mostly activators | 0.073% of 360,000 active | AID 720707; further: nearly all actives have a fitted effect of over 60% in size
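Multi-concentration qHTS readout: loss of Rap1B-bound BODIPY-GDP fluorescence driven by 100 nM EPAC1 with excess GDP (50 uM), monitored kinetically at room temperature; agonist response expressed relative to 6.5 mM cAMP.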
EPAC2 antagonist – antagonists of human EPAC2; EPAC2 GEF exchange of Rap1B-BODIPY-GDP, fluorescence; 0.18% of 360,000 active; Q8WZA2; Potency, µM (top dose mostly 114 µM), for the others: top-dose activity, negative = inhibition, actives largely listed as inhibitors; further: on the % scale 0 is the no-effect control and ±100 the full control effect; nearly all actives have a fitted effect of over 45% in size
RGS4 inhibitor – human RGS4 inhibition | P49798 | Transcreener GDP fluorescence polarization, RGS4-accelerated GTP hydrolysis | Potency, µM (top dose mostly 114 µM), for inactives: at the highest dose activity change, negative = inhibition, usual class: inhibitors | 0.039% of 390,000 active | AID 504845; further: on the % scale 0 is the no-effect control and ±100 the full control effect; nearly all actives have a fitted effect of over 75% in size
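MLSMR compounds (23 nl, pin-transferred) preincubated 10 min at room temperature with a 500nM (2x) first reagent, then RGS4 at 900nM (2x) plus Transcreener GDP mix added; fluorescence polarization (620/688 nm) read before and after 90 min at 30 °C.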
BRCA1 expr up – BRCA1 expression activation; AID 624202; 1.1% of 380,000 active; Potency, µM (top dose mostly 46.1 µM), for inactives: top-dose activation, actives largely listed as activators; MCF7-BRCA1-FFLuc reporter, luminescence, 48 h; response scale: scaled: vehicle 0%, 10 µM genistein 100%; further: nearly all actives have a fitted effect of over 80% in size
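Using MCF7 cells harboring a BRCA1 firefly luciferase reporter, plated 2 h before compound pinning, the screen measured luminescence after 48 h incubation. Responses were normalized to DMSO and 10 microM genistein, then fitted for concentration-effect.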
Numbers without * were called inactive; i = inactive; ? = inconclusive; . = no result shown; ! = not active in a repeat; [ ] = dose if it differs, or a comment. Rows were chosen to be rich in hits. Some 1.3% of all compounds tested hit in one or more screens of this group. The call rests on the fitted dose curve; in most records, active means well fitted curve in the direction sought with a large enough effect; inconclusive means small, poorly fitted or top-dose-only effect, or another doubt; inactive means no such curve, though single readings can be large; an effect the other way counts as inactive or inconclusive. Potency means the concentration at half of the fitted maximal effect.

SMILES | EPAC1 antagonist | EPAC2 ag | EPAC1 ag | EPAC2 antagonist | RGS4 inhibitor | BRCA1 expr up
N/C(=N\OC(=O)c1ccccc1Cl)c1ccc(Cl)cc1 | 4.6% | -5.0% | 6.4% | 8.5% | -0.5%[11.4 µM] | 55.8%
c1ccc(-n2nnc(-c3nccs3)n2)cc1 | -12.7% | 6.7% | -4.2% | 10.9% | 5.2% | 2.82µM*
COC(=O)c1cccc(CN2C(=O)C(C)Sc3cc(Cl)ccc32)c1 (configuration not stated) | -14.1% | 7.8% | -0.8% | -28.3% | . | 5.01µM*
Cc1ccc(N=C2NC(=O)/C(=C/c3cccn3C)S2)cc1 | 6.2% | 6.4% | -1.0% | 3.9% | -13.4% | 3.55µM*
COc1cc(C(=O)NCc2nnc(SCC(=O)c3ccccc3)o2)cc(OC)c1OC | -16.1% | 7.5% | 3.4% | -12.9% | 36.6% | -44.7%
COc1cc(C(=O)Nc2ccc3nc(N4CCN(C)CC4)cc(C)c3c2)cc(OC)c1OC | -1.9% | 13.3% | -1.4% | -2.0% | 15.8% | -27.5%
N#C/C(=C\c1ccc(Cl)c([N+](=O)[O-])c1)c1ccccn1 | -5.4% | 4.0% | 0.7% | -4.1% | -45.8% | -95.9%
COCCNC(=O)c1ccc2c(Cl)c3c(nc2c1)CCC3 | -8.3% | 9.5% | 3.2% | 0.2% | -9.4% | 5.01µM*
CCOC(=O)c1ccccc1N/C=C/C(=O)c1ccccc1 | 0.0% | -2.6% | 2.6% | -4.6% | -5.8% | -14.2%
CCOc1ccc(CC(=O)NCCc2sc3nc(-c4ccc(OC)cc4)nn3c2C)cc1 | . | . | . | . | -14.3% | .
Cc1ccccc1NC(=O)CSc1nc2ccccc2o1 | 2.3% | -1.6% | -2.8% | 8.5% | -28.7% | 12.6µM*
Cc1cccc2sc(N(CCCN(C)C)C(=O)c3ccc4ncsc4c3)nc12 | -23.7% | 3.8% | 9.9% | -7.3% | -33.3% | 24.0%
CN(C)c1cccc(C(=O)Nc2cccc(S(=O)(=O)NC3=NCCC3)c2)c1 | -11.3% | -1.9% | -5.8% | -1.1% | 4.5% | 3.98µM*
Cc1cc(/C=N/NC(=O)c2ccncc2)c(C)n1-c1ccccc1 | -3.8% | -7.7% | -1.0% | -11.6% | -4.1% | 7.94µM*
CCCNC(=O)c1ccc2c(=O)c(O)c(-c3ccsc3)[nH]c2c1 | -1.0% | 89.1µM* | 21.2% | 10.0% | -0.2% | -20.0%
CC(=O)c1ccc(NC(=O)Nc2cccc3ccccc23)cc1 | 12.8% | 7.4% | 7.9% | 1.2% | 3.0% | 3.98µM*
COC(=O)N/N=C\c1ccc(OC/C=C/c2ccccc2)cc1 | -0.5% | 6.7% | 0.9% | 2.7% | 10.6% | 7.08µM*
COc1cccc(C(=O)/C=C/c2ccc(OCC#N)c(OC)c2)c1 | 22.4µM* | 12.9% | 1.1% | -2.5% | ? | -81.1%
COc1ccc(CC(=O)Nc2ccc(-c3csc(C)n3)cc2)cc1 | -0.4% | 0.0%[15.6 µM] | -5.8% | -6.3% | -0.9% | 22.7%
COc1ccc(CCNC(=O)c2ccccc2C(=O)NCCc2ccc(OC)cc2)cc1 | 7.4% | 5.9% | -3.5% | 6.9% | 19.9% | 22.9%
CCOC(=O)N/N=C/c1ccccc1F | -8.3% | -0.9% | 4.1% | 11.0% | 59.6% | 10µM*
O=C(CNC(=O)c1ccccc1F)OCCCOC(=O)CNC(=O)c1ccccc1F | -24.8% | -3.7% | 9.8% | -1.9% | 47.3% | 1.2%
O=C(Nc1nsc(-c2ccccc2)n1)c1ccc(F)cc1 | -12.0% | 7.1% | 1.0% | 2.6% | 14.2% | 11.2µM*
N#Cc1c(-c2ccccc2)nc(SCc2ccc(Cl)cc2)[nH]c1=O | 79.4µM* | -1.9% | -15.1% | ? | -18.2% | -4.6%
COCCCNc1c2c3c(cccc3[nH]c1=O)C(=O)c1ccccc1-2 | i | 100µM* | 100µM* | i | 6.0% | -51.4%
SMILES | EPAC1 antagonist | EPAC2 ag | EPAC1 ag | EPAC2 antagonist | RGS4 inhibitor | BRCA1 expr up
CCCc1nc2ccc(C)cn2c1Cc1ccc(C)cc1 | -8.8% | 2.8% | 11.7% | -10.6% | . | 7.08µM*
COc1cc(/C=N/n2cnnc2)ccc1OCc1ccccc1 | 2.8% | 7.7% | -0.1% | 4.5% | 34.6% | 84.0%
O=C(Nc1nc2ccccc2[nH]1)c1ccccc1 | 0.0% | 6.6% | 0.0% | 3.8% | -21.6% | -37.3%
O=C1S/C(=C\C=C\c2ccco2)C(=O)N1c1ccccc1 | 89.1µM* | 8.3% | -10.5% | -3.2% | ? | 3.55µM*
CC(C)c1ccc(/C=N/N2CCCCC2)cc1 | -3.3% | 3.6% | 5.1% | -7.0% | -17.4% | 0.0%
Cc1ccc(C(=O)c2coc3c2C(=O)C(=O)c2ccccc2-3)cc1 | 7.7% | 4.8% | 9.3% | 0.6% | ? | 17.8µM*
O=C(CCc1ccccc1)n1nc(-c2ccco2)nc1SCc1ccccc1 | ? | 5.4% | 1.1% | 2.3% | -11.5% | 10µM*
N/C(=N\OC(=O)c1ccc(F)cc1)c1ccccc1 | -19.9% | 4.8% | -4.3% | 8.2% | 26.2% | -32.0%
COc1cc(/C=C(/C#N)C(=O)Nc2ccccc2)ccc1OCc1ccc(C(=O)O)cc1 | -21.9% | 17.9% | -11.2% | 3.9% | -24.9% | 81.1%
Cn1ccnc1SCC(=O)Nc1cccc(Br)c1 | . | . | . | . | 2.8% | 61.0%
Cc1cc(/C=N/NC(=O)c2cccc([N+](=O)[O-])c2)c(C)n1-c1ccccc1 | -29.9% | -3.2% | -3.9% | -0.4% | 1.2% | 12.6µM*
Cc1ccc(C)c(OCc2nc3ccccc3[nH]2)c1 | 3.4% | 5.1% | 5.7% | -17.7% | -17.1% | 3.16µM*
COC(=O)c1oc2ccc(OC)cc2c1N | 9.5% | 3.3% | -0.5% | 5.5% | -23.8% | ?
CC1(c2nnc(-c3cccc(Cl)c3)o2)CC(c2ccc(F)cc2)=NO1 (configuration not stated) | -16.0% | 13.9% | -3.8% | 0.5% | 14.5% | 11.2µM*
c1ccc(OCc2cc(-c3ccccc3)no2)cc1 | 1.7% | 16.2% | 5.2% | 4.6% | 1.0% | 5.01µM*
CC(=O)Nc1nc(C)c(C(C)=O)s1 | -4.2% | -2.1% | -4.5% | 12.7% | -1.7% | -28.6%
O=C(CN1c2cccc3cccc(c23)S1(=O)=O)Nc1c(F)c(F)c(F)c(F)c1F | ? | 2.2% | 6.2% | -2.4% | 38.8% | -6.1%
COC(=O)N/N=C/c1ccc(Oc2ccccc2)cc1 | -0.4% | -3.9% | -5.0% | 2.4% | -18.5% | 10µM*
O=C(Cc1cccs1)NCc1cccc(Br)c1 | 10.5% | 17.4% | -2.1% | 1.8% | 14.5% | 3.98µM*
O=c1cc(CN2CCN(c3ccc(O)cc3)CC2)nc2scc(-c3ccccc3)n12 | -2.3% | 6.2% | 4.2% | 4.0% | -14.9% | -38.3%
COc1cc(/C=C2\SC(=S)N(NS(=O)(=O)c3ccc(C)cc3)C2=O)ccc1O | ? | -5.7% | 6.2% | ? | 11.7%[11.4 µM] | 6.9%
